# PostGolgi ctrl: growth inhibition of yeast control strain, primary screen, counter-screen for post-Golgi transport modulator project. efflux-deficient yeast background strain, growth absorbance A615, 16 h. inhibition, % at 10 µM. hit rate 5% among 98,000
# PostGolgi yeast: phenotypic screen on post-Golgi transport, primary screen | hit rate 0.9% among 98,000 | AID 739, 2007 | inhibition, % at 10 µM | post-Golgi transport phenotypic cell assay;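 further: yeast cells grown in 1536-well plates; yeast grown about 18 h at 30C before absorbance read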
# CYP2C19 activ: human CYP2C19 activators, primary screen, biochemical, luminescence; Cytochrome P450 2C19 (Homo sapiens), P33261; recombinant CYP2C19, luciferin-H EGE luminescence; hits give high values; 0 = fully inhibited enzyme, 1 = untreated enzyme; activation factor at 5 µM; 96,000 tested, under 10 active;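 active means activation factor of at least 2 at 5 µM in the primary screen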
# CYP2C9 inhib: blockers of cytochrome P450 2C9 activity – biochemical, luminescence, ADME assay, primary screen; hit rate 20% among 96,000; P11712; inhibition, % at 5 µM; CYP2C9 Supersomes, luciferin-H conversion;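 active means blocking of liver enzyme CYP2C9 beyond about 50% at 5 µM, limit read from the data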
# Target sequence (P11712 whole entry, looked up): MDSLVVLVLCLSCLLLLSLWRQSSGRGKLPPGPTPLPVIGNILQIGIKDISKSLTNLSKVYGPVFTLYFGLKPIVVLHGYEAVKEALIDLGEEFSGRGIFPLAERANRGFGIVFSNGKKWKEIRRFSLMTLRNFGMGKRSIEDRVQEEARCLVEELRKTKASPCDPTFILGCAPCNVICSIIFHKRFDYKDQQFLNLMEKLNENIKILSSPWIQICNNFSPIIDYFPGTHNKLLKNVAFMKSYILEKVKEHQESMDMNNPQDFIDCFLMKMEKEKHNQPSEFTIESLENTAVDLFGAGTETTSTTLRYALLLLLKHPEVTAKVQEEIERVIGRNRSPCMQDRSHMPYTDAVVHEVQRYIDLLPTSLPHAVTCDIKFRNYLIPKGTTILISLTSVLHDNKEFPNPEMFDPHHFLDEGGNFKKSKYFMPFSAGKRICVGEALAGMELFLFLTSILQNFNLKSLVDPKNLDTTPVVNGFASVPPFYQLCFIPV
# CYP2C19 inhib: blockers of cytochrome P450 2C19 activity – biochemical, luminescence, ADME assay, primary screen; P33261; inhibition, % at 5 µM; CYP2C19 Supersomes, luciferin-H EGE luminescence, 30 min; AID 778, 2007; hit rate 21% among 96,000;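 active means CYP2C19 inhibition above a set limit at 5 µM in the primary screen, cut at about 50% in these data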
# CYP2C9 act: human CYP2C9 activators, primary screen, biochemical, luminescence; recombinant CYP2C9, luciferin-H conversion; hits give high values; factor 1 = untreated enzyme, 0 = blocked; hit rate 1.4% among 96,000; activation factor at 5 µM; Cytochrome P450 2C9 (Homo sapiens), P11712;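 active means activation factor of 2 or more for CYP2C9 at a 5 µM dose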
# A number is an active result; n = inactive; x = no result given. Most compounds without a hit are left out; they make up all but 32% or so of the library. Unless noted, no stated cut-off is given here; in the data, active means inhibition above about 30%; inactive means the rest.
SMILES,PostGolgi ctrl,PostGolgi yeast,CYP2C19 activ,CYP2C9 inhib,CYP2C19 inhib,CYP2C9 act
O=C(CSc1nnc(Cc2ccccc2)n1C1CCCCC1)N1CCOCC1,n,n,n,n,n,n
COc1ccccc1CNc1ncnc2nc[nH]c12,n,n,n,n,n,n
O=C(CNC(=O)c1cnccn1)Nc1ccc(F)c(F)c1F,n,n,n,n,n,n
Cc1ccc(C)c(N2CCN(C(=O)c3ccc(Cn4c(=O)[nH]c5ccccc5c4=O)cc3)CC2)c1,n,n,n,74.9,70.3,n
CN=C(C)c1c(O)c2ccccc2oc1=O,n,n,n,n,n,n
Nc1c(S(=O)(=O)c2cccs2)c2nc3ccccc3nc2n1CCc1ccccc1,n,n,n,58.5,57.9,n
O=S(=O)(/N=C(\Nc1ccc(F)cc1)C(F)(F)F)c1ccccc1,n,n,n,56,n,n
CC(=NCCCn1ccnc1)c1c(-c2ccccc2)[nH]n(-c2nc3ccccc3s2)c1=O,n,n,n,98.0,99.1,n
CCCn1c(=O)n(C)c(=O)c2c(SCC(=O)NCc3ccco3)nc(C3CC3)nc21,n,n,n,59,n,n
c1nc(N2CCOCC2)c2c3c(sc2n1)CCCC3,n,n,n,n,64.6,n
O=C(c1ccco1)N1CCN=C1SCc1ccccc1Cl,n,n,n,n,n,2.6
Oc1ccccc1-c1nc(NCCN2CCOCC2)c2ccccc2n1,n,n,n,96.6,89.1,n
CCC1(CC)C(=O)C(C)(C)C(=O)OC1c1ccccn1 (stereo not given),n,n,n,60.0,n,n
Cc1ccc(/C=N\Nc2cn[nH]c(=O)c2Cl)cc1,n,n,n,n,n,n
NC1=NC(c2cn(-c3ccccc3)nc2-c2cccs2)n2c(nc3ccccc32)N1 (stereo not given),n,n,n,n,n,n
CCOc1ccc(-c2nnc3ccc(SCc4ccc(C(=O)OC)o4)nn23)cc1,n,n,n,85.1,64.7,n
COc1ccccc1NS(=O)(=O)c1ccc2c(c1)n(C)c(=O)n2C,n,n,n,n,71.6,n
CC(=O)NC(CC(=O)Nc1cccc(S(=O)(=O)N2CCCCC2)c1)c1ccccc1 (stereo not given),n,n,n,n,n,n
COc1ccc(N(CC(=O)Nc2nccs2)S(=O)(=O)c2c(C)nn(C)c2C)cc1,n,n,n,64,58,n
CCC(C)NS(=O)(=O)c1ccc(OCC(=O)NCc2ccc3c(c2)OCO3)cc1 (stereo not given),n,n,n,n,n,n
O=C(Nc1nc2c(s1)C(=O)CCC2)c1ccccc1,n,n,n,53,n,n
COc1cccc(OC)c1C(=O)Nc1ccccc1C(=O)N1CCOCC1,n,n,n,n,n,n
CCN(CC)c1ccc(-c2nn3c(-c4ccccc4OC)nnc3s2)cc1,43,n,n,n,n,n
CCc1ccccc1NC(=O)CSc1nnc([C@H](CCSC)NC(=O)OC(C)(C)C)o1,n,n,n,64.9,50.7,n
COc1ccc2nc(NC(=O)C3CCCN3S(=O)(=O)c3ccc(C)cc3)sc2c1 (stereo not given),n,n,n,n,68,n
SMILES,PostGolgi ctrl,PostGolgi yeast,CYP2C19 activ,CYP2C9 inhib,CYP2C19 inhib,CYP2C9 act
Nc1ccc(S(=O)(=O)Nc2ccc(S(N)(=O)=O)cc2)cc1,n,n,n,n,n,n
COc1ccc(C)cc1NC(=O)C(=O)NCc1ccncc1,n,n,n,77.9,n,n
CCOC(=O)C1=C(C)NC2=C(C(=O)CCC2)C1c1ccc(N(C)C)cc1 (stereo not given),n,n,n,n,n,n
O=C(CSC1=NCCS1)Nc1ccnc2ccccc12,n,n,n,n,n,n
CCN(CC)S(=O)(=O)c1ccc2c(c1)c(=O)c(C(=O)NCCCN(C)c1ccccc1)cn2C,n,n,n,57.1,n,n
Cc1ccc(O)c(-c2cc(C(=O)NCc3ccncc3)[nH]n2)c1,n,n,n,96,75,n
Cc1ccc(C(=O)OCC(=O)Nc2ncc(C(F)(F)F)cc2Cl)cc1NC(=O)c1ccco1,n,n,n,n,n,n
O=C(Cn1c(NCCO)nc2ccccc21)NCCc1ccc(F)cc1,n,n,n,n,n,n
COc1cccc(/C=N/NC(=O)CC(=O)NCCc2ccc(OC)c(OC)c2)c1,n,n,n,n,n,n
Clc1ccc(N2CCN(c3ncnc4c3oc3ccccc34)CC2)cc1,x,x,n,n,n,n
Cc1cc(Nc2ccccc2F)n2ncnc2n1,n,n,n,n,n,n
Cc1ccc(N(CC(=O)NCc2cccs2)S(=O)(=O)c2cccs2)cc1,n,n,n,74,96,n
O=C(Nc1cccc(F)c1)C1CCN(C(=O)c2ccccc2Cl)CC1,n,n,n,n,n,n
Cc1ccc(-c2nc3ncccn3c2NC2CCCCC2)o1,n,n,n,n,n,n
N#CC1=C(SCC(=O)c2ccccc2)NC2=C(C(=O)CCC2)C1c1ccco1 (stereo not given),n,n,n,92,94,n
Cc1ccc(C(=O)C2CCN(CC(=O)Nc3ccc(N(C)C)cc3)CC2)cc1,n,n,n,n,n,n
O=C(Nc1c(F)c(F)c(F)c(F)c1F)C1CCCCC1,n,n,n,n,n,n
C=CCOC(=O)C(C#N)c1nc2ccccc2nc1N1CCN(Cc2ccc3c(c2)OCO3)CC1 (stereo not given),n,n,n,57.3,n,n
Cc1cccc(NC(=O)c2cccnc2)c1,n,n,n,n,n,n
O=C(CSc1nc2ccccc2c(=O)n1-c1ccccc1)NCc1ccc2c(c1)OCO2,n,n,n,n,n,n
CCOC(=O)N1CCN(C(=O)c2cc3sccc3n2C)CC1,n,n,n,n,86.5,n
Fc1ccc2[nH]c3c(N4CCN(c5ccccc5)CC4)ncnc3c2c1,79.5,76.3,n,n,n,n
Clc1ccc2nc(CN3CCCc4ccccc43)cn2c1,n,n,n,93,88,n
O=C(Cn1cnc2c(cnn2-c2ccc(F)cc2)c1=O)NCC1CCCO1 (stereo not given),n,n,n,n,n,n
O=C(COc1ccc(-c2nnco2)cc1)N1CCN(S(=O)(=O)c2ccc3ccccc3c2)CC1,n,n,n,n,n,n
COc1cccc(OC)c1C(=O)OCC(=O)Nc1ccc(OC(F)(F)F)cc1,n,n,n,99,75,n
Cc1nnc(NC(=O)CSc2nnc(CNC(=O)c3ccccc3)n2-c2ccccc2)s1,n,n,n,n,n,n
Cc1ccc(N2CC(C(=O)Nc3ccc(S(=O)(=O)N4CCOCC4)cc3)CC2=O)cc1 (stereo not given),n,n,n,n,n,n

# Assay outcomes from PubChem BioAssay.
